SRC2 inh: human SRC2 (NCOA2) inhibition. 370,000 tested, 0.17% active. AID 651957. HEK293 GAL4-SRC2 luciferase reporter, luminescence. inhibition, % at 9 µM;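 active = inhibition above the mean inhibition of all tested compounds plus 3 SD, set per campaign, cut at about 52% in these data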
SRC3 inh: human NCOA3 inhibition | inhibition, % at 3.6 µM | HEK293 GAL4-SRC3 luciferase reporter, luminescence | Q9Y6Q9 | AID 588352 | 360,000 tested, 0.17% active;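 active = inhibition above a per-campaign cutoff, the mean of all compounds plus 3 SD, cut at about 60% in these data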;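 note: higher means less SRC3-driven luciferase light from the GAL4 reporter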
NR5A2 inv ag: suppresses constitutive activity of human LRH-1. 360,000 tested, 0.13% active. HEK293T StAR-luciferase reporter, LRH-1 transfected, 24 h. inhibition, % at 3.6 µM. O00482. AID 602396;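 active = inhibition above the mean inhibition of all tested compounds plus 3 SD, cut at about 73% in these data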
NCOA1 inh: inhibits human SRC1 coactivator | inhibition, % at 3.6 µM | Q15788 | 360,000 tested, 0.12% active | HEK293 GAL4-SRC1 luciferase reporter, luminescence;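 active = inhibition above the campaign mean plus 3 SD, with each screening campaign given its own cutoff, cut at about 60% in these data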
Target sequence (Q15788 whole entry, looked up, the tested form may be a part): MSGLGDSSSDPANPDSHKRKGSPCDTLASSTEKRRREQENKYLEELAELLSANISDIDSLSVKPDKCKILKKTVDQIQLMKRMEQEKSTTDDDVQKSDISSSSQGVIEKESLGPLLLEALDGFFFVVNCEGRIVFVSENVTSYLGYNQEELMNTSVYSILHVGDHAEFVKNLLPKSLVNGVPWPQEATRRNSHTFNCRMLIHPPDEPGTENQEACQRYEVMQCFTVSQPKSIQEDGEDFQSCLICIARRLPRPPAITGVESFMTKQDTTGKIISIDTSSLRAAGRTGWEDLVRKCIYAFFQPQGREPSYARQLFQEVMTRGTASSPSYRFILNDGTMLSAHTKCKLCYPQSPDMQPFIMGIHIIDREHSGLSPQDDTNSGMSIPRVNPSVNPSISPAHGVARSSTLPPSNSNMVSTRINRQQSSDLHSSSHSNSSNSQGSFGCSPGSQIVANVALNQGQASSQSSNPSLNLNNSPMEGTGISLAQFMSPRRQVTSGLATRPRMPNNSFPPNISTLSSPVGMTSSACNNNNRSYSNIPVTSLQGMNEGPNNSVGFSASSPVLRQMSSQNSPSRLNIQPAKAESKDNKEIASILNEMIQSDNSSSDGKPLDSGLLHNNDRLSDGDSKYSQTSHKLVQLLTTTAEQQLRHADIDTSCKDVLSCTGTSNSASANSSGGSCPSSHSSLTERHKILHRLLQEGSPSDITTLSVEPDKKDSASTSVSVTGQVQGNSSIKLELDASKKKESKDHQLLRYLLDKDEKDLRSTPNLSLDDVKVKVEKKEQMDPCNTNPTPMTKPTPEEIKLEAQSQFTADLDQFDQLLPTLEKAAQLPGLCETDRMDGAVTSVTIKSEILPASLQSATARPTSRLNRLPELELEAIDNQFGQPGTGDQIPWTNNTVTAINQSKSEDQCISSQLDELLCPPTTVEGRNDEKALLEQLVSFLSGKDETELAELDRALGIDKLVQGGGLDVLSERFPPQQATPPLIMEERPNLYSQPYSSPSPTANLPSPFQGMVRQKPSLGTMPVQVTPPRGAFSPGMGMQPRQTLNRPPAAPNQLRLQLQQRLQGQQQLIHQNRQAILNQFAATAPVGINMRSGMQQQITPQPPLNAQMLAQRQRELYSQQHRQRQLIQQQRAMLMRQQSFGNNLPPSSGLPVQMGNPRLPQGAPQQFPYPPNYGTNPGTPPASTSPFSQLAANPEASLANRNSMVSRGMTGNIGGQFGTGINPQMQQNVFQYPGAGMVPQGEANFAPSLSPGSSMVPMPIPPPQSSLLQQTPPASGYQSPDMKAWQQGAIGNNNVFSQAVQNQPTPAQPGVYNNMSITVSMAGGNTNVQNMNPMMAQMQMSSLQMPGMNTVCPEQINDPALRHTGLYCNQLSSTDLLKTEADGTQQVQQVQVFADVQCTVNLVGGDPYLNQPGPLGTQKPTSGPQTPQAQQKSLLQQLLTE
Gli-Sufu antag: antagonists of Gli-Sufu signaling; 340,000 tested, 0.74% active; AID 588413; Sufu-KO-LIGHT fibroblasts, Gli luciferase reporter luminescence; inhibition, % at 5 µM;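 active = inhibition above about 55%, limit read from the data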
NR2F2 inh: blocks human COUP-TFII nuclear receptor. inhibition, % at 8.6 µM. 370,000 tested, 0.7% active. P24468. HEK293T NGFI-A luciferase reporter, luminescence. AID 686940;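 active = inhibition above a per-plate cutoff, mean inhibition of test wells between control levels plus 3 SD, cut at about 38% in these data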;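 note: cells cotransfected with COUP-TFII expression vector driving the NGFI-A reporter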
Gli antag conf: confirmation of Gli-SUFU pathway antagonists | shares compounds with Gli-Sufu antag | Sufu-KO-LIGHT cells, Gli luciferase reporter, luminescence | inhibition, % at 5 µM | 2,500 tested, 40% active | AID 602428;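 active = mean inhibition at 5 µM reaching about 45%, limit read from the data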
Gli cytotox: cytotoxicity counter-screen for Gli-SUFU antagonists. shares compounds with Gli-Sufu antag. Sufu-KO-LIGHT cells cytotoxicity, ATP luminescence. cytotoxicity, % at 5 µM. 2,500 tested, 32% active. AID 651994;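 active = mean cytotoxicity at 5 µM above about 25%, limit read from the data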;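 note: cells exposed to compound overnight for roughly 16 to 18 hours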
Wnt3a counter: inhibits Wnt3a reporter, counter-screen for Gli-SUFU antagonists | Wnt-LIGHT cells, Wnt3a-driven luciferase reporter, luminescence | inhibition, % at 6.25 µM | AID 651995 | shares compounds with Gli-Sufu antag | 2,500 tested, 20% active;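 active = mean inhibition above about 25%, limit read from the data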
Large screens that a line does not name were inactive (follow-up assays come after a bar, where shown). In the library only some 1.3% were active in any assay of this set; here they are far more common.

CCSc1nnc(C)n1-c1ccc(C(=O)O)cc1	Gli-Sufu antag 95 | Gli antag conf inactive | Gli cytotox inactive | Wnt3a counter inactive
O=C(Cn1cc(C(F)(F)F)ccc1=O)N/N=C/c1ccc(Cl)c(Cl)c1	none | Gli antag conf inactive | Gli cytotox inactive | Wnt3a counter inactive
CCOC(=O)C1=C(CC)OC(N)=C(C#N)C1c1cccs1 (stereo not drawn)	none
CCCc1sc(N/N=C/c2ccccn2)nc1-c1ccc(Br)cc1	Gli-Sufu antag 63.9 | Gli antag conf 80.5 | Gli cytotox inactive | Wnt3a counter 87.8
C=CCN=C1NC(c2ccc(C(F)(F)F)cc2)C(C(=O)OC)=C(C)N1Cc1ccccc1C(F)(F)F (stereo not drawn)	none (no result: SRC3 inh, NR5A2 inv ag, NCOA1 inh, Gli-Sufu antag)
COCCN(C(=O)COC(=O)C1CCC(C(C)(C)C)CC1)c1c(N)n(Cc2ccccc2)c(=O)[nH]c1=O (stereo not drawn)	Gli-Sufu antag 72 | Gli antag conf 81 | Gli cytotox 28 | Wnt3a counter inactive
COC(=O)c1ccc(CN2CCCC(C(=O)Nc3cccc(-n4cccn4)c3)C2)cc1 (stereo not drawn)	none | Gli antag conf inactive | Gli cytotox inactive | Wnt3a counter inactive
O=C(Nc1ccc(Cl)cc1)Nc1nnc(-c2ccncc2)s1	Gli-Sufu antag 74 | Gli antag conf 72 | Gli cytotox 25 | Wnt3a counter 70
COc1ccc(C(=O)N2CCCC(CO)C2)cc1OC1CCN(C(C)C)CC1 (stereo not drawn)	none (no result: Gli-Sufu antag)
CCCCC(=O)N1CCC(NS(=O)(=O)c2ccc3c(c2)CCN3C(C)=O)CC1	none (no result: SRC3 inh, NR5A2 inv ag, NCOA1 inh, Gli-Sufu antag)
CN1CCN(CC(=O)Nc2nc3c(s2)CCCC3)CC1	none
COc1ccccc1CCNC(=O)C(=O)NCCC1CCCCN1S(=O)(=O)c1ccccc1 (stereo not drawn)	none
O=[N+]([O-])c1ccc(N2CCCCC2)s1	none
COc1ccc(C)cc1-n1nnnc1SCc1cc(=O)n2cc(C)ccc2n1	Gli-Sufu antag 58 | Gli antag conf 57 | Gli cytotox 37 | Wnt3a counter inactive
Cc1ccc(S(=O)(=O)c2nc(S(=O)(=O)c3ccc(C)cc3)c(N3CCN(CCO)CC3)s2)cc1	Gli-Sufu antag 55 | Gli antag conf inactive | Gli cytotox inactive | Wnt3a counter 62
CCOc1ccc2c(c1)C(C)=CC(C)(C)N2S(=O)(=O)c1ccc(C)cc1	Gli-Sufu antag 67.0 | Gli antag conf 64.2 | Gli cytotox 62.0 | Wnt3a counter inactive
Cc1ccc2c(c1)S/C(=C/c1ccc[n+](C)c1)N2CCO	Gli-Sufu antag 55.1 | Gli antag conf inactive | Gli cytotox inactive | Wnt3a counter inactive
CCCCOc1ccc(C(=O)NCCCC(=O)N2CCCCC2)cc1	Gli-Sufu antag 68 | Gli antag conf inactive | Gli cytotox inactive | Wnt3a counter inactive
CCCCNc1c(-c2ccc(OC)c(Sc3ccc(OC)cc3)c2)nc2ccccn12	none (no result: SRC2 inh, NR2F2 inh) | Gli antag conf 57.2 | Gli cytotox 25.9 | Wnt3a counter inactive
C[C@H](O)[C@@H]1C(=O)N2CCc3c([nH]c4cccc(-c5ccccc5)c34)[C@@H]2C[C@@H]1N(C)CC1CCCCC1	none (no result: SRC3 inh, NR5A2 inv ag, NCOA1 inh, Gli-Sufu antag)
COc1cccc(NC(=O)C2CCN(S(=O)(=O)c3ccc(N4CCCC4=O)cc3)CC2)c1	none (no result: Gli-Sufu antag)
N#C/C(=C\c1ccc(Cl)cc1)C(=O)NC1CC1	none
C=CCN=C1NC(c2ccccc2C(F)(F)F)C(C(=O)OC)=C(C)N1Cc1ccccc1C(F)(F)F (stereo not drawn)	none (no result: SRC3 inh, NR5A2 inv ag, NCOA1 inh, Gli-Sufu antag)
COc1ccc(C(=O)N2CCCCCCC2)cc1OC1CCN(C(C)C)CC1	Gli-Sufu antag 65 | Gli antag conf inactive | Gli cytotox inactive | Wnt3a counter inactive
CN(C)c1cccc(NC2=CC(=[N+]3CCOCC3)CC(C)(C)C2)c1	none
Cc1ccc(C(=O)N2CCCC(N(C)Cc3ccccc3)C2)s1 (stereo not drawn)	Gli-Sufu antag 95 | Gli antag conf inactive | Gli cytotox inactive | Wnt3a counter inactive
CNc1nc(NCc2ccccc2)c2ccccc2n1	Gli-Sufu antag 57 | Gli antag conf inactive | Gli cytotox inactive | Wnt3a counter inactive
